Screening results from PubChem.
Cycloheximide cs – counter-screen hit for Shiga toxin inhibitors, cycloheximide; 12% of 300,000 active; max response, %; AID 2314; cell reporter, cycloheximide protein synthesis inhibition counterscreen; in the data active = max response mostly above about 13%, no sharp cut-off; inactive = mostly below about 14%; also: read at 38.3 µM for the half of the compounds with a filed dose; 0% is about no effect
Pf growth 96h – P. falciparum growth inhibition at 96 hour, primary screen for plastid delayed-death inhibitors. P. falciparum luciferase reporter growth, 96 h. Potency, µM (highest dose often 28.7 µM), for inactives: at the highest dose activity change, negative = inhibition, usual class: inhibitors. 6.9% of 320,000 active. AID 504834; also: potency is read from the fitted curve at half-maximal effect; % is scaled to controls: 0 for no effect and ±100 for the full control effect
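Delayed-death screen, second-generation endpoint: infected erythrocytes, 2% hematocrit, 0.05% parasitemia final; 96 hours at 37 C, 5% CO2; luciferase detection reagent; luminescence decrease equals reduced growth.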
NS1 function inh – blocks influenza NS1 protein function. Potency, µM (doses to about 46.1 µM), for the others: top-dose activity, positive = more growth. 0.4% of 270,000 active. AID 2326; calls by dose curve; also: potency is read from the fitted curve at half-maximal effect; actives are rising curves; nearly all actives have a fitted effect of over 50% in size
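Growth recovery, yeast-based: influenza A NS1 expressed in S. cerevisiae causes slow growth, and suppressors are detected by OD600. The parent strain without NS1 is used as positive control.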
Shiga toxin inh – blocks Shiga toxin action in Vero cells | inhibition, % at 38.7 µM | Vero cells, Shiga toxin protein synthesis inhibition reporter | 9.2% of 290,000 active | AID 2315; in the data active = inhibition mostly above about 28%, no sharp cut-off; inactive = mostly below about 43%; also: 0% is about no effect
Pf growth 48h – P. falciparum growth inhibition at 48 hours (one generation). P. falciparum luciferase growth in erythrocytes, 48 h. 5.9% of 310,000 active. Potency, µM (doses to about 28.7 µM), inactives show top-dose activity change, negative = inhibition, usual class: inhibitors. AID 504832; also: potency is read from the fitted curve at half-maximal effect; % is scaled to controls: 0 for no effect and ±100 for the full control effect
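Erythrocytes infected with P. falciparum carrying an integrated firefly luciferase reporter (2% hematocrit, 0.1% parasitemia final) were exposed to compounds in RPMI 1640 with 0.5% Albumax at 37 C, 5% CO2. Growth inhibition was scored as reduced luminescence.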
Sm TGR inh – S. mansoni TGR enzyme inhibition | AID 485364 | Q962Y6 | purified TGR, DTNB reduction, TNB absorbance 405 nm | Potency, µM (top dose mostly 114 µM), for inactives: top-dose activity change, negative = inhibition, most hits filed as inhibitors | 3% of 360,000 active; also: potency is read from the fitted curve at half-maximal effect; % is scaled to controls: 0 for no effect and ±100 for the full control effect; nearly all actives have a fitted effect of over 60% in size
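TGR 20 nM + NADPH 100 uM (dispensed conc.), cpd preinc 15 min RT; start with NADPH (500 uM addition) then DTNB (15 mM addition). Kinetic TNB absorbance, 405 nm filter. Four-parameter Hill fit across titration.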
* = called active by the depositor; [ ] = dose if it differs, or a comment. An excerpt weighted towards active compounds, which were near 21% of everything screened. Unless noted, calls follow the shape of the dose curve; as a rule, active = well fitted curve in the direction sought with a large enough effect; inconclusive = small, poorly fitted or top-dose-only effect, or another doubt; inactive = no such curve, though single readings can be large; an effect the other way counts as inactive or inconclusive.

What do the screens show for `O=[N+]([O-])c1ccc(N2CCN(C(=S)Nc3ccc(F)cc3F)CC2)cc1`?
Cycloheximide cs: 7; Pf growth 96h: 5%; NS1 function inh: 5%; Shiga toxin inh: 11; Pf growth 48h: inconclusive; Sm TGR inh: -2%

How did Cc1cc(NC(=O)c2cccc(S(=O)(=O)N3c4ccccc4CC3C)c2)no1 (centres undefined) do in these assays?
Cycloheximide cs: -1; Pf growth 96h: 5.2µM*; NS1 function inh: inconclusive; Shiga toxin inh: -2; Pf growth 48h: 3.3µM*; Sm TGR inh: 11%

What do the screens show for `CCCCN(C)C(=O)CN1C(=O)c2cccnc2Oc2ccc(Cl)cc21`?
Sm TGR inh: -5%

What do the screens show for `Cc1noc(C(=O)Nc2cccc(Cl)c2)c1Cl`?
Cycloheximide cs: 33*; Pf growth 96h: 9.3µM*; NS1 function inh: -2%; Shiga toxin inh: 60*; Pf growth 48h: 109%; Sm TGR inh: -30%

Results for CCCOc1ccc(Nc2cc(C)nc(C)n2)cc1 ?
Sm TGR inh: 4%

How did Oc1ccc(N=Nc2ccc3c(c2)OCCO3)c(O)c1 do in these assays?
Cycloheximide cs: 22*; Pf growth 96h: 152%; NS1 function inh: 4%; Shiga toxin inh: 25; Pf growth 48h: 130%; Sm TGR inh: 3%

Results for Cc1cccc(C(=O)Nc2cc(OCc3cccc(F)c3)c(Cl)cc2Cl)c1 ?
Cycloheximide cs: 16*; Pf growth 96h: -1%; NS1 function inh: 2%; Shiga toxin inh: 32; Pf growth 48h: 14%; Sm TGR inh: -5%

What do the screens show for `N#Cc1ccccc1OCC(=O)Nc1nnc(C2CC2)s1`?
Pf growth 96h: 15%; Pf growth 48h: 154%; Sm TGR inh: -9%

How did O=C(NC(=O)c1cccc(F)c1)Nc1nc(-c2ccc(F)cc2)cc(C(F)(F)F)n1 do in these assays?
Cycloheximide cs: -2; Pf growth 96h: 29%; Shiga toxin inh: 9; Pf growth 48h: inconclusive; Sm TGR inh: -1%

How did CCOC(=O)CCCCC(=O)c1[nH]c(=O)[nH]c1CSc1nc(C)cc(C)n1 do in these assays?
Cycloheximide cs: -4; Pf growth 96h: 7%; NS1 function inh: -16%; Shiga toxin inh: -6; Sm TGR inh: 8%[11.4 µM]

Results for Cc1ccc(NC(=O)C2CC(O)CN2C(=O)OCc2ccccc2)c(C)c1 (centres undefined) ?
Cycloheximide cs: -5; Pf growth 96h: inconclusive; NS1 function inh: 4%; Shiga toxin inh: 9; Pf growth 48h: 31%; Sm TGR inh: -3%

What do the screens show for `C=CCN1C(=O)C(CC(=O)NCC)SC1=Nc1cc(Cl)ccc1Cl` (centres undefined)?
Cycloheximide cs: -3; Pf growth 96h: 1.2µM*; NS1 function inh: 2%; Shiga toxin inh: -37; Pf growth 48h: 43%; Sm TGR inh: 8%

Results for Cc1ccc(-c2nc3cccnc3s2)cc1NS(=O)(=O)c1cccs1 ?
Cycloheximide cs: 19*; Pf growth 96h: 15%; NS1 function inh: -18%; Shiga toxin inh: 38*; Pf growth 48h: 36%; Sm TGR inh: 14%

How did COc1ccc(CNc2ncnc3cc(OC)c(OC)cc23)cc1 do in these assays?
Cycloheximide cs: -5; Pf growth 96h: 2.1µM*; NS1 function inh: 1%; Shiga toxin inh: -12; Pf growth 48h: 4.1µM*; Sm TGR inh: -14%

What do the screens show for `C=CCn1c(-c2ccc(C)cc2)nc2ccccc21`?
Cycloheximide cs: 9; Pf growth 96h: -12%; NS1 function inh: -156%; Shiga toxin inh: 26; Sm TGR inh: -4%

Results for Cc1sc2ncnc(Sc3ccccc3C(=O)Nc3ccc(C#N)cc3)c2c1C ?
Cycloheximide cs: -4; Pf growth 96h: inconclusive; NS1 function inh: 8%; Shiga toxin inh: 15; Pf growth 48h: 10µM*; Sm TGR inh: 6%

What do the screens show for `CC(=O)Nc1c(C)nn(-c2ccccc2)c1N1CCC(C(=O)NCc2ccc(F)cc2)CC1`?
Sm TGR inh: 4%

How did O=C(CSc1nnc(-c2cccs2)n1-c1ccccc1)N1CCCC1 do in these assays?
Cycloheximide cs: -6; Pf growth 96h: 9.3µM*; NS1 function inh: 3%; Shiga toxin inh: -9; Pf growth 48h: 1%; Sm TGR inh: 21%

What do the screens show for `COc1ccc(S(=O)(=O)N2c3cc(Cl)ccc3Oc3nc4ccccc4nc32)cc1`?
Cycloheximide cs: 17; Pf growth 96h: 32%; NS1 function inh: 13%; Shiga toxin inh: 50*; Pf growth 48h: 30%; Sm TGR inh: 8%

How did CC(=O)c1cccc(NC(=O)N2CCCc3ccccc32)c1 do in these assays?
Cycloheximide cs: 21*; Pf growth 96h: -17%; NS1 function inh: -10%; Shiga toxin inh: 58; Pf growth 48h: 83%; Sm TGR inh: 1%

Results for Oc1ccccc1N1CCN(CC(O)COC2CCCc3ccccc32)CC1 (centres undefined) ?
Cycloheximide cs: -2; Pf growth 96h: inconclusive; NS1 function inh: 0%; Shiga toxin inh: -7; Pf growth 48h: 9.3µM*; Sm TGR inh: 4%

What do the screens show for `CCC(=O)Nc1ccc(NCc2cccs2)cc1`?
Cycloheximide cs: 11; Pf growth 96h: 16%; NS1 function inh: 0%; Shiga toxin inh: 12; Pf growth 48h: 27%; Sm TGR inh: 1%

Results for O=C(Nc1nnc(SCCC2OCCO2)s1)C1CC(=O)N(c2ccc(F)cc2)C1 (centres undefined) ?
Cycloheximide cs: 4; Pf growth 96h: 10µM*; NS1 function inh: 29%; Shiga toxin inh: -2; Pf growth 48h: inconclusive; Sm TGR inh: -5%

Results for O=C(Nc1cccc(Cl)c1)OCCOc1ccccc1 ?
Cycloheximide cs: 56*; Pf growth 96h: inconclusive; NS1 function inh: -22%; Shiga toxin inh: 75*; Pf growth 48h: -14%; Sm TGR inh: 1%

Results for Fc1ccc(Cn2c(SCc3ccc(F)c(F)c3)nnc2C(F)(F)F)cc1 ?
Cycloheximide cs: 14*; Pf growth 96h: 18%; NS1 function inh: -58%; Shiga toxin inh: 45*; Pf growth 48h: 52%; Sm TGR inh: 1%

What do the screens show for `O=C(Nc1ccc(OC(F)(F)F)cc1)C1CCCCN1S(=O)(=O)c1ccccc1` (centres undefined)?
Pf growth 96h: inconclusive; Pf growth 48h: 0%; Sm TGR inh: 2%

Results for Cc1cc(OCCn2cnc3ccccc3c2=O)ccc1[N+](=O)[O-] ?
Cycloheximide cs: 2; Pf growth 96h: -17%; NS1 function inh: 29%; Shiga toxin inh: -5; Pf growth 48h: 15%; Sm TGR inh: 8%

Results for COc1ccc(CC(=O)N2CCCc3ccccc32)cc1 ?
Cycloheximide cs: 54*; Pf growth 96h: inconclusive; NS1 function inh: -16%; Shiga toxin inh: 99*; Pf growth 48h: 38%; Sm TGR inh: 5%
